The list is not random: actives were taken first. Their share in the collection is about 10%.
GLS inhibitor: glutaminase GLS (human) inhibition | 0.21% of 410,000 active | GLS enzymatic activity, qHTS titration | Potency, µM (doses to about 45.5 µM), for inactives: at the highest dose activity change, negative = inhibition, actives largely listed as inhibitors | O94925; also: % is scaled to controls: 0 for no effect and ±100 for the full control effect
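Assay buffer: 45 mM KH2PO4 pH 8.2, 0.02% Tween-20. hKGA acts on L-glutamine (1 mM solution added); product glutamate is reported by an oxidase/peroxidase Amplex Red coupling, with fluorescence taken at baseline and 30 min.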
HP1b binding inh: inhibitors of HP1-beta chromodomain binding to methylated histone tails; 0.56% of 390,000 active; Potency, µM (highest dose often 114 µM), without a hit: at the highest dose activity change, negative = inhibition, hits mostly inhibitors; P83916; AlphaScreen HP1-beta / biotin-H3K9me3 peptide binding; also: nearly all actives have a fitted effect of over 70% in size
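HP1-beta protein (50 nM final) preincubated 30 min at room temperature with biotinylated H3(1-18)K9me3 peptide (50 nM) in PBS pH 7.4, 0.01% Tween-20, then compound added for 30 min. AlphaScreen streptavidin donor/nickel chelate acceptor beads (10 ug/mL final), 30 min dark, luminescence read.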
G9a block: G9a (human) methyltransferase inhibition | Q96KQ7 | G9a H3K9 monomethylation, AlphaScreen, 2 h | Potency, µM (titrated, usually from 102 µM), for inactives: at the top dose activity, negative = inhibition, hits mostly inhibitors | 8.8% of 350,000 active; also: % is scaled to controls: 0 for no effect and ±100 for the full control effect; nearly all actives have a fitted effect of over 75% in size
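G9a (20 nM) preincubated 15 min RT with compounds, then 500 nM biotinylated H3K9 peptide and 20 uM SAM added; 2 h RT reaction. Monomethyl-H3K9 product detected by AlphaScreen with anti-H3K9me1 antibody, streptavidin donor and anti-rabbit IgG acceptor beads.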
JMJD2A Tudor inh: blocks the human JMJD2A Tudor domain; 4.4% of 390,000 active; AlphaScreen JMJD2A-Tudor / H3K4me3 peptide binding; Potency, µM (highest dose often 114 µM), for inactives: at the top dose activity change, negative = inhibition, usual class: inhibitors; O75164; also: % is scaled to controls: 0 for no effect and ±100 for the full control effect; nearly all actives have a fitted effect of over 50% in size
Target sequence (O75164 whole entry, looked up, the tested form may be a part): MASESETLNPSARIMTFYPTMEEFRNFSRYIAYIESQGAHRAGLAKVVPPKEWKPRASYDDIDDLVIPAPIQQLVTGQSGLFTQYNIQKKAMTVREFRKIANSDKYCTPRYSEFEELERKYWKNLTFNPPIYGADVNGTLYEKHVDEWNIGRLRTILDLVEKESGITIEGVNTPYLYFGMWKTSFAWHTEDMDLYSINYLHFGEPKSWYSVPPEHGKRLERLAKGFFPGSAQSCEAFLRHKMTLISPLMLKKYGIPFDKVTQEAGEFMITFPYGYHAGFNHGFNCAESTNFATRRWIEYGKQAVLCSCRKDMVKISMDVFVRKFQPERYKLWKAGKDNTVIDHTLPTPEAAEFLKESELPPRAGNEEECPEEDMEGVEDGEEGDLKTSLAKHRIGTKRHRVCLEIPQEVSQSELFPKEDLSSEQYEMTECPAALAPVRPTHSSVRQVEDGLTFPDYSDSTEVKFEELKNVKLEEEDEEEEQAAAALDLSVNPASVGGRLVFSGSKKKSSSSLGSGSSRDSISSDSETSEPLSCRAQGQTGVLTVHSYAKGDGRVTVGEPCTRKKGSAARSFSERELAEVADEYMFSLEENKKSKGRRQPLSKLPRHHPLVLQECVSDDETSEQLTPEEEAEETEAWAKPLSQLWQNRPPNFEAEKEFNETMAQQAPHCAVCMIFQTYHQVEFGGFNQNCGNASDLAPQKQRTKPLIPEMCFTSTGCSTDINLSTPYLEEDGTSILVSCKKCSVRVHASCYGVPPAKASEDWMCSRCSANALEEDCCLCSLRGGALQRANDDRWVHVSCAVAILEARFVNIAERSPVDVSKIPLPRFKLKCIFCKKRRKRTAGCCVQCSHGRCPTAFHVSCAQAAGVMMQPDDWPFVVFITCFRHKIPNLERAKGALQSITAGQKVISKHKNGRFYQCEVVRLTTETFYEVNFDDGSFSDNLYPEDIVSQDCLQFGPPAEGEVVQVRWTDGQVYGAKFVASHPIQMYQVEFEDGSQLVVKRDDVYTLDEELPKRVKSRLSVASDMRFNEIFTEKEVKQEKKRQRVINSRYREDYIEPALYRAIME
BAZ2B block: inhibitors of human BAZ2B bromodomain; Q9UIF8; AlphaScreen BAZ2B-H3K14Ac peptide displacement; Potency, µM (doses to about 114 µM), without a hit: at the highest dose activity change, negative = inhibition, actives largely listed as inhibitors; 4.4% of 360,000 active; AID 504333; also: % is scaled to controls: 0 for no effect and ±100 for the full control effect; nearly all actives have a fitted effect of over 60% in size
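Complex of BAZ2B and biotin-H3K14Ac (50 nM apiece) forms over 30 min at RT, then faces library compounds up to 110 uM for another 30 min; AlphaScreen beads added, 20 min dark incubation, luminescence read.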
Active calls of the source: *; ? = inconclusive; . = not tested or not shown; [ ] = remark or other dose. Calls follow the shape of the dose curve; as a rule, active = well fitted curve in the direction sought with a large enough effect; inconclusive = small, poorly fitted or top-dose-only effect, or another doubt; inactive = no such curve, though single readings can be large; an effect the other way counts as inactive or inconclusive. Potency is read from the fitted curve at half-maximal effect.

SMILES	GLS inhibitor	HP1b binding inh	G9a block	JMJD2A Tudor inh	BAZ2B block
COc1cc(C(=S)N2CCOCC2)cc(OC)c1OC(=O)Cc1ccc(F)cc1	21%	?	3.2µM*	79µM*	?
CN(C)c1ccc(CNC(=O)c2sc3ncccc3c2-n2cccc2)cc1	7%	?	22µM*	28µM*	18µM*
O=C(O)c1nccnc1C(=O)Nc1ccc(Cl)cn1	6%	7%[57 µM]	45µM*	?	?
NC(=O)c1cc[n+](CC2=C(C(=O)O)N3C(=O)[C@@H](NC(=O)C(c4ccccc4)S(=O)(=O)[O-])[C@H]3SC2)cc1 (some centres undefined)	0.79µM*	?	-13%	1.1µM*	2%
COc1cccc2c1C(=O)c1c(O)c3c(c(O)c1C2=O)C[C@](O)(C(=O)CO)C[C@@H]3O[C@H]1C[C@H](N)[C@@H](O)[C@H](C)O1	1%	.	?	.	.
CC(=O)c1cc(C#N)c(NCCCN(C)C)nc1C	0%	-6%	3%	-5%	8%
O=C(NCCc1cnc[nH]1)c1cccs1	3%	29%	.	-6%	-22%
CC(=O)Nc1cccc(C(=O)Nc2cccc3ncccc23)c1	0%	29%	45µM*	-6%	1%
COCCNC(=S)N1CCC(c2nc(-c3ccc(N(C)C)cc3)no2)CC1	46%	-33%	?	?	56µM*
Cc1cccn2c(=O)c3cc(C(=O)NCc4ccccc4)c(=N)n(CCCN4CCOCC4)c3nc12	-3%	17%	.	-26%	.
O=[N+]([O-])c1cccc(/C=N/N2CCN(Cc3ccc(Cl)cc3)CC2)c1	-6%	?	.	50µM*	20µM*
COc1cc(OC)c(NS(=O)(=O)c2c(C(=O)N3CCC(C)CC3)c(C)n(C)c2C)cc1Cl	9%	25%	16%[59 µM]	-14%	-5%
Cc1nc(-c2cccc(F)c2)sc1CCNC(=O)C(=O)Nc1ccc2c(c1)OCO2	5%	20%[57 µM]	13%[59 µM]	-12%	-5%
O=C1Nc2cc(C(=O)NCCCN3CCCC3)ccc2S/C1=C/c1ccccc1F	16%	-10%[57 µM]	14µM*	?	-38%
O=C(CSc1nncn1-c1ccccn1)Nc1cccc(Cl)c1	-3%	44%	-40%	-3%	-4%
CC[C@@]1(c2ccccc2)C(=O)N(C(=O)OC)N1C(=O)OC	10%	64%	28µM*	-10%	-34%
CCOC(=O)CCCCC(=O)c1[nH]c(=O)[nH]c1Cn1cnc2ccccc21	22%	-11%	?	?	35µM*
CN(CC(=O)Nc1ccc(SC(F)F)cc1)C1CCCCC1	8%	47%	79µM*	1%	-1%
COc1ccc(OC)c(NC(=O)Cn2c(=O)n(-c3ccc(Cl)cc3)c(=O)c3c(C)c(C)sc32)c1	8%	32%	5%[59 µM]	4%	2%
CN1CCN(S(=O)(=O)c2ccc(NC(=S)NC(=O)C(C)(C)C)cc2)CC1	1%	24%	56µM*	-13%[11.4 µM]	-21%
CCC1(c2ccccc2)NC(=O)N(CC(=O)Nc2cc(Cl)ccc2N2CCOCC2)C1=O (centres undefined)	3%	17%	35µM*	-24%	-22%
CC(c1ccccn1)N(C)C(=O)c1ccc2nc(Cc3ccccc3F)oc2c1 (centres undefined)	-1%	38%	17%	-9%	-3%
Cc1ccccc1NN=Nc1nc2c([nH]1)c(=O)n(C)c(=O)n2C	-3%	?	4µM*	?	-30%
Cc1cccn2c(=O)c3cc(C(N)=S)c(=N)n(CCCOC(C)C)c3nc12	?	-1%	?	?	-7%
COc1cccc2oc3ccc(C#Cc4ccccn4)cc3c(=O)c12	0%	30%	50µM*	-15%	-8%
SMILES	GLS inhibitor	HP1b binding inh	G9a block	JMJD2A Tudor inh	BAZ2B block
CCCn1cc(S(=O)(=O)c2cccc(Cl)c2)c(=O)c2cc(F)c(N3CCCC3)cc21	4%	44%	1%[59 µM]	11%	6%
Cc1ccccc1NS(=O)(=O)c1c(C(=O)N2CCCCCC2)c(C)n(C)c1C	-4%	-3%	16%	-27%	-20%[57.1 µM]
Cc1ccn2c(=O)c(C(=O)NCCc3ccc(S(N)(=O)=O)cc3)c(O)nc2c1	4%	25%	-43%[59 µM]	-18%	1%
Cc1cc(Br)ccc1NCc1ccccn1	16%	16µM*	?	3.2µM*	16µM*
Cc1cc(C(=O)CSc2nnc(N)s2)c(C)n1C1CC1	-1%	22%	50µM*	-19%	-11%
Cc1cc(=O)oc2cc(OCC(=O)NCc3ccccn3)ccc12	9%	13%	30%	-11%	-7%
CC(C)C1C(=O)NC(=S)N1S(=O)(=O)c1ccc(C(C)(C)C)cc1 (centres undefined)	4%	-10%	3.2µM*	-12%	-7%
N#Cc1nc(NCCO)nc(Nc2ccccc2)n1	.	.	.	-28%	.
Cc1c(/C=C(\C#N)C(=O)Nc2cccc(Cl)c2)c2ccccc2n1Cc1ccccc1Cl	2%	24%	-39%[59 µM]	-23%	-18%
Cc1ccnc(NC(=S)NC(=O)/C=C/c2ccccc2)c1	13%	33%	.	-10%	2%
COc1cc(NC(=O)c2nnn(CC(=O)Nc3cc(C)ccc3C)c2N)cc(OC)c1	-4%	50%	13%[59 µM]	5%	8%[57.1 µM]
C/C(=N\Nc1cc(-c2ccccc2)nc(-c2ccc(Br)cc2)n1)c1cccc(N)c1	-10%	-25%	.	?	.
CCc1c(O)nc(SCC(=O)NCc2ccco2)[nH]c1=O	34%	12%	4%	-26%	-8%
N#Cc1c(Cl)nsc1NN	-28%	45µM*	7.1µM*	50µM*	14µM*
O=[N+]([O-])c1ccc(O)c(/C=N/Nc2nc3ccccc3[nH]2)c1	29%	17%	-9%	?	32µM*
C/C(=N\NC(=O)CN(c1ccccc1Br)S(C)(=O)=O)c1cccs1	5%	-5%	.	22µM*	-3%
CCCOc1cccc(C2C(C(=O)c3ccco3)=C(O)C(=O)N2c2nnc(C)s2)c1 (centres undefined)	12%	20%	?	-15%	-17%
COc1ccc(S(=O)(=O)NCCSCc2ccco2)cc1	4%	0%	-14%[12.7 µM]	-30%	50µM*
COCCn1c(-c2ccc(OC)cc2)cnc1SCC(=O)Nc1cccc2ccccc12	-2%	-47%	35µM*	25µM*	18µM*
Cn1c(CN(O)S(=O)(=O)c2ccc(Cl)cc2)nnc1C(F)(F)F	20%	32%	10µM*	0%	-6%
COc1ccccc1Nc1nc(C)cc(C)n1	-3%	43%	5%	8%	7%
COc1ccc(NC2CCCN(C(=O)c3cc(CC(C)C)nc(N)n3)C2)cc1 (centres undefined)	-10%	16%	45µM*	-22%	-30%
Cc1cc(C)cc(N(CCC(=O)Nc2nnc(C)s2)S(=O)(=O)c2ccc(Cl)cc2)c1	6%	11%	9%[59 µM]	-7%	3%
COc1ccccc1CNC(=O)C[n+]1ccccc1	1%	46%	28%[12.7 µM]	-6%	6%

Compound activity as filed in PubChem BioAssay.
